Source: PubChem
Shown are actives, neighbours in structure and some others; about 19% of the full set was active somewhere.
SW480 rereplic – A quantitative high throughput screen for small molecules that induce DNA re-replication in SW480 colon adenocarcinoma cells; SW480 DNA re-replication, Hoechst DNA content imaging, 48 h; Potency, µM (titrated, usually from 46.1 µM), for inactives: at the top dose re-replication activation, hits mostly activators; actives 1.8% (n = 340,000); AID 624297, 2012; note: potency is the fitted concentration of half-maximal effect; % of control where 0% means no effect; nearly all actives have a fitted effect of over 55% in size
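Cells (250 per well) received 23 nL compound or DMSO by pin tool and were kept 48 hr at 37 C, 5% CO2. Nuclei were then stained with Hoechst for 40 min and scanned for DNA content.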
BCR signal inh – qHTS Assay to Find Inhibitors of Chronic Active B-Cell Receptor Signaling; ABC-DLBCL IkBa-CBG/CBR reporter, luminescence ratio, 4 h; Potency, µM (titrated, usually from 46.1 µM), inactives show at the highest dose activity change, negative = inhibition, hits mostly inhibitors; actives 0.05% (n = 340,000); AID 493014, 2011; active = well fitted inhibition curve with a large enough effect in the signal ratio, with a control signal flat, not every such curve was filed as active; inconclusive = small, poorly fitted or top-dose-only effect, or effect the other way, or a change in a side signal; the % refers to the signal ratio;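 note: potency is the fitted concentration of half-maximal effect; plate controls were basal doxycycline-induced cells for no effect and cells given 10 µM MG132 for full effect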
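TMD8 ABC-DLBCL cells carrying doxycycline-inducible green luciferase fused to IkappaBalpha plus unfused red luciferase were exposed to compounds (up to 46 uM) for 4 hrs at 37C. Activity came from the overlap-corrected green/red luminescence ratio.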
MCF10A rerep – A quantitative high throughput screen for small molecules that induce DNA re-replication in MCF 10a normal breast cells; Potency, µM (series often up to 46.1 µM), inactives show top-dose activity, positive = re-replication, hits mostly activators; MCF 10A DNA re-replication, Hoechst nuclear intensity, 48 h; actives 2.9% (n = 350,000); note: potency is the fitted concentration of half-maximal effect; % of control where 0% means no effect; nearly all actives have a fitted effect of over 50% in size
IL1B secr inh – qHTS for Inhibitors of Inflammasome Signaling: IL-1-beta AlphaLISA Primary Screen. THP-1 LPS/ATP IL-1B secretion, AlphaLISA, 16 h; stronger effect = lower value. activity change, % at 57.5 µM. actives 4.7% (n = 360,000); in the data active = activity change below about -50%; inconclusive = mostly about -30% to -49%; note: % is set by controls: 0 for no effect and ±100 for the full control effect
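Secreted IL-1B measured by AlphaLISA bead assay after 16 h compound exposure of THP-1 cells; compounds (final up to 57.5 uM) added 1 h before LPS (250 ng/mL) and ATP (1.25 mM) stimulation; lower signal means less secretion.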
TDP1 cell noCPT – qHTS for Inhibitors of human tyrosyl-DNA phosphodiesterase 1 (TDP1): qHTS in cells in absence of CPT | DT40 Tdp1-/- hTDP1 cells, no CPT, ATP luminescence, 48 h | Potency, µM (doses to about 46.2 µM), without a hit: at the highest dose activity change, negative = growth inhibition, actives largely listed as inhibitors | actives 15% (n = 420,000) | AID 686978, 2013; note: potency is the fitted concentration of half-maximal effect; % is set by controls: 0 for no effect and ±100 for the full control effect; nearly all actives have a fitted effect of over 55% in size
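No-CPT arm: Tdp1-/-;hTDP1 DT40 cells (400/well) plus compounds, incubated ≥48 hr at 37 °C. Readout CellTiter-Glo luminescence.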
TDP1 cell CPT – qHTS for Inhibitors of human tyrosyl-DNA phosphodiesterase 1 (TDP1): qHTS in cells in presence of CPT; actives 12% (n = 420,000); Potency, µM (titrated, usually from 46.2 µM), for inactives: at the top dose activity change, negative = growth inhibition, actives largely listed as inhibitors; chicken DT40 Tdp1-/-;hTDP1 cells + 20 nM CPT, ATP luminescence, 48 h; note: potency is the fitted concentration of half-maximal effect; % is set by controls: 0 for no effect and ±100 for the full control effect; nearly all actives have a fitted effect of over 55% in size
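Chicken DT40 Tdp1-/- cells stably complemented with human TDP1 were seeded at 400 cells/well in medium containing 20 nM camptothecin, exposed to pin-transferred compounds, and grown at 37 °C for at least 48 hr. Viability was read as ATP luminescence.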
Starred values were filed as active, the others as inactive; ! = not confirmed by another sample; [ ] = another dose, or the depositor's remark. Unless noted, calls come from the whole dose curve; as a rule, active = well fitted curve in the direction sought with a large enough effect; inconclusive = small, poorly fitted or top-dose-only effect, or another doubt; inactive = no such curve, though single readings can be large; an effect the other way counts as inactive or inconclusive.

`Cn1c(=O)n(CC(=O)N2CCN(c3nnc(-c4ccccc4)c4ccccc34)CC2)c2ccccc21` gave SW480 rereplic 1%, BCR signal inh 6%, MCF10A rerep 13%, IL1B secr inh -8, TDP1 cell noCPT inconclusive and TDP1 cell CPT inconclusive.
c1ccc(C(c2ccccc2)N2CC3(CCNCC3)C2)cc1 was read as TDP1 cell noCPT 15µM* and TDP1 cell CPT 21µM*.
CCCCCCCCN1C(=O)[C@H](CC(=O)N2CCN(C(=O)OCC)CC2)C[C@@]2(C(=O)OC)CCCCC=C12 was read as IL1B secr inh -8, TDP1 cell noCPT 21µM* and TDP1 cell CPT inconclusive.
For CC(C)CN(CC(C)C)C(=O)C1CCCN(S(=O)(=O)c2ccc3c(c2)oc(=O)n3C)C1 (stereo not given) the results were TDP1 cell noCPT -19% and TDP1 cell CPT -13%.
For CC(=O)c1sc(N/N=C\c2c(O)ccc3ccccc23)nc1C the results were SW480 rereplic 3.3µM*, MCF10A rerep inconclusive, IL1B secr inh 74, TDP1 cell noCPT 0.92µM* and TDP1 cell CPT 0.92µM*.
For O=C(NCc1ccncc1)[C@@H]1CCCN1C(=O)[C@H]1CCCN1C(=O)c1ccccc1 the results were IL1B secr inh 58, TDP1 cell noCPT -27% and TDP1 cell CPT -7%.
Screening O=C(Nc1ccc(NC(=O)c2cccs2)cc1)c1cccs1 returned SW480 rereplic -4%, BCR signal inh 16%, MCF10A rerep 18%, IL1B secr inh -23, TDP1 cell noCPT -13% and TDP1 cell CPT -14%.
Screening COc1ccc(C(=O)CC(=O)C(=O)Nc2ccc(C)c(Cl)c2)cc1 returned SW480 rereplic -16%, BCR signal inh 2%, MCF10A rerep 23%, IL1B secr inh -20, TDP1 cell noCPT 16µM* and TDP1 cell CPT inconclusive.
`COc1cc(NC(=O)CSc2ccc(-c3sc(C)nc3C)nn2)cc(OC)c1` gave TDP1 cell noCPT 18µM* and TDP1 cell CPT 21µM*.
Screening CN1CCC2(CC1)N=C(c1ccc(F)cc1)C(=S)N2C(=O)c1ccc(C(C)(C)C)cc1 returned SW480 rereplic 3%, BCR signal inh -17%, MCF10A rerep 8.2µM*, IL1B secr inh inconclusive, TDP1 cell noCPT 5.8µM* and TDP1 cell CPT 7.3µM*.
Screening CCC12CN3CC(C)(CN(C1)C3c1ccc(O)cc1O)C2=O (stereo not given) returned TDP1 cell noCPT 4% and TDP1 cell CPT 4%.
Nc1nc(NCc2ccccc2)c2[nH]cnc2n1 was read as TDP1 cell noCPT 1% and TDP1 cell CPT -9%.
CCOC(=O)N1CCC(NCCNC(=O)c2ccc(F)c(F)c2)CC1 was read as SW480 rereplic -13%, BCR signal inh -3%, MCF10A rerep 15%, IL1B secr inh 9, TDP1 cell noCPT -13% and TDP1 cell CPT 2%.
`CC(C)(C)OC(=O)NCCCCCc1nnc(SCc2ccc(F)cc2)o1` gave SW480 rereplic 12%, BCR signal inh -4%, MCF10A rerep 3%, IL1B secr inh -14, TDP1 cell noCPT 23µM* and TDP1 cell CPT inconclusive.
Screening CCOC(=O)c1c(NC(=O)CSc2nnc(-c3c[nH]c4ccccc34)n2CCOC)sc2c1CCCC2 returned SW480 rereplic inconclusive, BCR signal inh 0%, MCF10A rerep 15%, IL1B secr inh -18, TDP1 cell noCPT 15µM* and TDP1 cell CPT 23µM*.
For c1cc(N2CCCC2)ccc1C(c1nnnn1C1CCCCC1)N1CCOCC1 (stereo not given) the results were SW480 rereplic 18%, BCR signal inh -2%, MCF10A rerep inconclusive, IL1B secr inh -1, TDP1 cell noCPT inconclusive and TDP1 cell CPT inconclusive.
`Cc1cccc(COC(=O)C(Cc2ccccc2)NC(N)=O)c1` (stereo not given) gave SW480 rereplic -9%, BCR signal inh 0%, MCF10A rerep 12%, IL1B secr inh -1, TDP1 cell noCPT inconclusive and TDP1 cell CPT inconclusive.
`O=S(=O)(c1ccc(F)cc1)c1nc(-c2ccccc2)oc1N1CCOCC1` gave SW480 rereplic -3%, BCR signal inh -3%, MCF10A rerep -2%, IL1B secr inh 0, TDP1 cell noCPT -23% and TDP1 cell CPT -26%.
`CC1CCN(S(=O)(=O)c2ccc3nc(NCc4ccc(N(C)C)cc4)ccc3c2)CC1` gave TDP1 cell noCPT 12µM* and TDP1 cell CPT 23µM*.
Screening CNC(=S)N1CCc2cc(OC)c(OC)cc2C1COc1ccc(F)cc1 (stereo not given) returned SW480 rereplic -5%, BCR signal inh inconclusive, MCF10A rerep 13%, IL1B secr inh inconclusive, TDP1 cell noCPT 0% and TDP1 cell CPT 1%.
Screening O=c1cc(-c2ccc(Cl)cc2)[nH]c2ccccc12 returned SW480 rereplic inconclusive, BCR signal inh inconclusive, MCF10A rerep 15µM*, IL1B secr inh 13, TDP1 cell noCPT 6.5µM* and TDP1 cell CPT 4.1µM*.
`OCCC1CN(Cc2cc(F)ccc2-n2cccn2)CCN1Cc1ccc(F)cc1` (stereo not given) gave SW480 rereplic 10%, BCR signal inh -7%, MCF10A rerep 14%, IL1B secr inh -8, TDP1 cell noCPT -30% and TDP1 cell CPT inconclusive.
COCCn1c(C)cc(C(=O)COC(=O)c2ccc(Cl)c(S(N)(=O)=O)c2)c1C was read as SW480 rereplic -6%, BCR signal inh -11%, MCF10A rerep 4%, IL1B secr inh 0, TDP1 cell noCPT inconclusive and TDP1 cell CPT inconclusive.
Screening Cn1ccc2c(-c3ccc(C(=O)O)cc3)cc3c(c21)C1CCC3C1 (stereo not given) returned IL1B secr inh 33, TDP1 cell noCPT -12% and TDP1 cell CPT -13%.
CC(C)(C)C(=O)Cn1c(=O)n(-c2ccccc2)c(=O)c2c3c(sc21)CCC3 was read as TDP1 cell noCPT 18µM* and TDP1 cell CPT 15µM*.
Screening COc1cc2oc(=O)cc(-c3cccc(-c4ccc(C(F)(F)F)cc4)c3)c2c(OC)c1OC returned SW480 rereplic 0%, BCR signal inh 2%, MCF10A rerep inconclusive, IL1B secr inh -8, TDP1 cell noCPT 15µM* and TDP1 cell CPT 23µM*.
Screening CCOc1ccc(CCNC(=O)CCCn2c(=O)c3cccn3c3ccccc32)cc1 returned TDP1 cell noCPT 23µM* and TDP1 cell CPT 18µM*.
